Rows were chosen to be rich in hits. Some 4.8% of all compounds tested hit in one or more screens of this group.
tim23-1 inh – growth inhibitors of tim23-1 mutant yeast | S. cerevisiae tim23-1 growth, BacTiter-Glo luminescence, 24 h | inhibition, % at 20 µM | actives 1.3% (n = 330,000);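 active = growth inhibition of the mutant yeast at or above 50%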;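 also: temperature-sensitive mutant grown at 25 °C; plate controls were DMSO-treated mutant yeast for no effect and medium wells lacking yeast for full effect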
PfHsp90 yeast 2 – inhibits growth of yeast expressing Plasmodium falciparum Hsp90; S. cerevisiae expressing PfHsp90, BacTiter-Glo ATP, 48 h; yeast lacking PDR1 and PDR3 efflux regulators; inhibition, % at 9.4 µM; actives 0.32% (n = 310,000); AID 504621;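 active = every replicate shows inhibition above about 80%, whatever the replicate mean, limit read from the data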;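 also: 0% = DMSO neutral controls and 100% = 20 µM radicicol positive controls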
tim10-1 inh – tim10-1 yeast growth inhibition. S. cerevisiae tim10-1 ts strain growth, BacTiter-Glo, 24 h. inhibition, % at 20 µM. actives 2.2% (n = 330,000);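 active = inhibition of at least 40%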;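 also: mutant grown at 25 °C; 0% = DMSO wells with yeast and 100% = wells holding no yeast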
TIM10 inh – inhibits growth of TIM10 yeast strain; actives 1.4% (n = 330,000); inhibition, % at 10 µM; AID 463195; S. cerevisiae TIM10 strain growth, BacTiter-Glo luminescence, 24 h;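 active = inhibition of 40% or more at the single tested concentration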;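 also: wild-type TIM10 isogenic control strain grown at permissive 25 °C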
NALP1 inh – blocks the NALP1 inflammasome reconstituted in yeast; inhibition, % at 10 µM; actives 0.61% (n = 280,000); S. cerevisiae NALP1/ASC/caspase-1 growth, X-gal OD620, 72 h; in the data active = inhibition mostly above about 24%, no sharp cut-off; inactive = mostly below about 32%
SKKanGAS inh – SKKanGAS growth inhibition | S. pyogenes SKKanGAS, kanamycin growth, BacTiter-Glo, 6 h | inhibition, % at 7.5 µM | actives 1.3% (n = 300,000) | AID 1662;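 active = mean replicate score, as percent of positive control median, at least 50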;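 also: strain carries kanamycin resistance gene driven by streptokinase promoter and grows in 40 µg/ml kanamycin; loss of luminescence reflects streptokinase promoter inhibition or plain growth inhibition; 0% = median of DMSO wells and 100% = positive control at its reference dose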
tim10-1 confirm – tim10-1 yeast growth inhibition, confirmed | actives 56% (n = 7,400) | shares compounds with tim10-1 inh | inhibition, % at 20 µM | S. cerevisiae tim10-1 ts strain growth, BacTiter-Glo, 24 h;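 active = inhibition of yeast growth at or above a set limit in either of two repeat tests at 20 µM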;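 also: tim10-1 mutant grown at permissive 25 °C to find synthetic lethal compounds; 0% = DMSO yeast wells and 100% = medium wells without yeast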
* hit, by the source's call; . = not tested or not shown.

SMILES	tim23-1 inh	PfHsp90 yeast 2	tim10-1 inh	TIM10 inh	NALP1 inh	SKKanGAS inh	tim10-1 confirm
Cc1cc(/C=N/NC(N)=S)c(C)n1-c1ccc(Cl)c(Cl)c1	-23.4	-46.8	8.8	-5.4	14.0	-16.1	.
Cc1cc(NC(=O)COC(=O)c2ccc(OC(F)(F)F)cc2)no1	14.5	13.6	7.8	-1.9	.	.	.
CCOc1ccc(/C=C/C(=O)c2cc(Br)ccc(=O)c2O)cc1	.	20.7	.	.	-0.3	.	.
Nc1nnc(-c2ccc(Cl)cc2Cl)s1	16.7	-16.8	-1.4	-16.2	-7.9	-0.4	.
O=C(COC(=O)CNS(=O)(=O)c1ccc(F)c(F)c1F)NC1CC1	10.7	.	-6.1	-1.5	.	1.8	.
CC(C)c1cc(NCC2CCCO2)n2c(nc3ccccc32)c1C#N (stereo not given)	36.7	37.5	48.0*	26.2	19.5	12.5	34.1*
CCOC(=O)N1CCC(NC(=O)c2ccc3c(c2)N=C(C)c2c(C)ccc(C)c2S3)CC1	44.9	-17.3	44.1*	22.0	13.1	8.8	2.5
Cc1ccc2c(c1)N(CC(=O)N1CCCCC1C)C(=O)CO2 (stereo not given)	-3.6	6.4	-32.9	9.1	-5.0	1.5	.
O=C(Nc1ccc(S(=O)(=O)N2CCCCC2)cc1)c1ccc(F)cc1	31.7	6.6	49.5*	35.5	3.6	-2.9	47.5*
Cc1ccc(CN2CCSc3ccc(C(=O)NC4CCCC4)cc32)cc1	-3.1	9.8	-1.6	4.9	-4.6	9.5	.
COc1cc(C(=O)Nc2ccc(Nc3ccccc3)cc2)cc(OC)c1OC	42.5	-6.4	43.3*	25.1	0.0	3.9	41.6*
CCC(C)(C)c1ccc(OCCCC[n+]2ccccc2)c(C(C)(C)CC)c1	30.2	-36.4	46.2*	-119.8	19.8	.	37.2*
CN1C(=O)C(O)(CC(=O)/C=C\c2ccc3c(c2)OCO3)c2ccccc21 (stereo not given)	39.5	12.5	41.9*	35.5	10.1	.	28.4
COc1ccccc1NC=C1C(=O)OC2(CCCCC2)OC1=O	22.5	.	40.4*	16.6	-19.6	-5.9	22.2
O=C(CCc1nnc2ccc(NCc3ccco3)nn12)N1CCCCC1	-2.5	11.2	0.9	-9.1	6.2	-3.3	.
CC(=O)Nc1ccc(C(=O)N/N=C/C2CC3C=CC2C3)cc1 (stereo not given)	-4.8	6.2	9.7	-3.2	7.6	11.4	.
CC1CC(C)CN(CCCNC(=O)c2ccc(N3CCCC3=O)cc2)C1 (stereo not given)	-8.8	-22.9	-0.8	-7.5	8.3	2.0	.
CC(C)c1ccc(NC(=O)CCCN2C(=S)NC(C)(C)CC2C)cc1 (stereo not given)	37.6	.	43.5*	14.6	20.9	-7.2	10.3
CCc1ccccc1-n1nnnc1SCC(=O)Nc1cc(C)on1	19.8	8.1	29.7	0.1	-9.9	6.5	.
CCOC(=O)/C=C/C(=O)Nc1ccc(S(=O)(=O)N2CCCCCC2)cc1	38.6	.	44.4*	29.4	3.0	4.2	34.0*
CCC(=O)Oc1c(S(=O)(=O)c2ccc(C)cc2)c(C)nn1C(C)(C)C	42.9	-17.3	43.7*	13.1	-0.8	-1.6	22.9
S=C(NCc1ccc(Cl)cc1Cl)NC1CCCCC1	37.0	-27.0	41.9*	-5.4	38.7	23.2	17.4
Cc1ccccc1/C=N/n1c(C2CCCCC2)n[nH]c1=S	40.4	-22.6	27.4	26.3	-11.7	2.2	.
Cc1nc(N2CCC(C)CC2)c2c(C)c(C(=O)Nc3ccc4c(c3)OCCO4)sc2n1	40.1	10.9	41.5*	16.6	24.8	-3.4	12.3
CCCCCCCCC(=O)O	42.7	.	45.5*	11.8	.	9.8	2.4
SMILES	tim23-1 inh	PfHsp90 yeast 2	tim10-1 inh	TIM10 inh	NALP1 inh	SKKanGAS inh	tim10-1 confirm
C=CCc1cccc(/C=N/NC(=O)CCCNc2ccc(C)cc2)c1O	.	6.3	.	.	23.0	16.1	.
CCOC(=O)N1CCN(S(=O)(=O)c2ccc(C(=O)Nc3nnc(C)o3)cc2)CC1	-1.0	12.3	15.3	-9.7	17.6	-4.3	.
CCN1CCN(CCCN(Cc2ccco2)C(=S)Nc2cccc(Cl)c2C)CC1	2.8	1.4	6.6	-3.6	5.8	-0.6	.
Cc1cc(Nc2ccccc2Cl)nc(-c2ccccc2O)n1	31.7	-20.1	53.0*	20.9	1.4	0.4	41.3*
O=C1C(c2ccc(F)cc2)N(Cc2ccc3c(c2)OCO3)C(=O)CN1C1CCCCC1 (stereo not given)	29.4	-14.8	40.4*	17.0	24.1	7.2	30.1
CC(C)CCOC(=O)C[N+](C)(C)CCOC1CC2CCC1(C)C2(C)C (stereo not given)	8.1	1.3	-2.1	-5.5	-7.0	1.7	.
Fc1ccccc1N1CCN(C2CCN(Cc3c[nH]c4ccccc34)CC2)CC1	-63.7	22.0	-6.3	1.4	4.9	-0.8	.
Cc1cc(C)cc(NC(=S)NCc2ccc3[nH]c4c(c3c2)CCCC4)c1	39.2	-25.2	40.7*	34.7	33.1	18.0	25.9
C#CCn1c(=NC(=O)c2cc(Cl)sc2Cl)sc2cc(S(N)(=O)=O)ccc21	30.3	-29.8	46.8*	22.1	37.2	49.7*	33.4*
Cc1nnnn1/C(=C\c1ccccc1)C(=O)OCC(=O)Nc1cccc(S(=O)(=O)N(C)C)c1	27.8	-0.6	15.3	10.9	.	.	.
CCNC(=S)N/N=C/c1c(Cl)cccc1Cl	19.3	3.5	40.9*	21.2	-0.1	-9.2	22.4
COc1ccc(-c2sc3ccccc3c2-c2ccc(OCCN(C)C)cc2)cc1	2.7	40.6	14.1	-11.2	.	.	.
COc1ccc(CN2C(=O)c3c(c(C)n(C)c3C)C2C(=O)NC2CCC(C)CC2)cc1 (stereo not given)	32.9	.	42.3*	27.6	28.2	0.6	27.9
O=C(N=Nc1c(O)n(C2OC(=O)c3ccccc32)c2ccccc12)c1ccc(O)cc1 (stereo not given)	-22.4	-41.5	-11.5	-3.9	-0.5	-3.8	.
O=C(O)C(Oc1ccc2c(c1)oc(=O)c1ccccc12)c1ccccc1 (stereo not given)	-7.3	-10.4	-4.9	5.6	7.6	16.7	.
COc1ccc(C2(O)CC3CCC(C2)N3c2cc(C)nc(-c3ccccc3)n2)cc1 (stereo not given)	30.8	9.3	42.4*	33.1	5.6	-10.0	31.6*
O=C(/C=C/c1ccccc1Cl)N(c1ccccn1)C1CCCCC1	45.3	12.9	14.3	12.7	15.7	1.5	.
COc1cc(OCC(N)=O)cc(OC)c1OC	13.0	-41.3	13.1	-13.7	21.4	-9.2	.
CCCCN(C(=O)CSCC(=O)Nc1ccc(C)cc1)c1c(N)n(CCCC)c(=O)[nH]c1=O	1.6	-12.0	8.7	2.4	.	0.0	.
COc1cc(C(=O)Nc2ccc(Cl)c(C(F)(F)F)c2)cc(OC)c1OC	44.3	44.9	42.8*	35.9	6.0	-1.0	53.3*
